Assay results: PubChem BioAssay
Inconclusive results are not listed. The source made the active and inactive calls.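 Rule for the calls, unless noted: active = viability at or below 30% in both replicate assays; inconclusive = viability at or below 30% in just one of the two assays; inactive = the rest.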

Key:
[1] = Her2 expression decrease, cell viability multiplex – SKBR3 breast tumor cells, AlphaScreen, ATP viability, primary screen (AID 461;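 active = Her2 level under about 52% in both replicate screens, with viability over 70% of control, limit read from the data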;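 for Her2 level: lower value means less Her2 protein in the cells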;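 for viability: percent of carrier control wells set as 100% viability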); conditions: SKBR3 Her2 protein level, 18-24 h, measured here: SKBR3 viability, ATP luminescence, at 10 µM
[2] = target: Receptor tyrosine-protein kinase erbB-2 (Homo sapiens) (UniProt P04626); test: as above; conditions: 18-24 h, at 10 µM, stronger effect = lower value
[3] = reduced viability of SK-BR-3 breast cancer cells – cell-based, 24 h, human, pilot screen (AID 572;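 active = viability at or below 10% of carrier control in both of two separate runs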;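 note: compound exposure lasted between 18 and 24 h rather than exactly 24 h; 100% = carrier-treated control wells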); conditions: SK-BR-3 viability, CellTiter-Glo luminescence, at 10 µM, stronger effect = lower value
[4] = HUVEC growth inhibition – cell-based, human, primary screen (AID 575); conditions: HUVEC proliferation, CellTiter-Glo luminescence, 72 h; at 10 µM; stronger effect = lower value;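 note: 100% = median of untreated cell wells with 0.1% DMSO on each plate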
[5] = H69AR cell proliferation blockers – human, duplicate replicates, primary screen (AID 580;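 active = viability at or under a set limit in both replicates, limit being median viability minus 3 SD, cut at about 48% in these data, passing the limit was not always enough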;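 note: 100% = mean luminescence of untreated wells and 0% = no signal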); conditions: H69AR lung tumor cells viability, ATP luminescence, 72 h; at 10 µM; stronger effect = lower value
[6] = MRP1 drug-resistance reversers in H69AR cells – cell-based, doxorubicin co-treatment, pilot screen (AID 601;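 active = viability loss from added drug above about 55%, and viability with drug at most 40%, in both replicates, limit read from the data, passing the limit was not always enough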); conditions: CellTiter-Glo, 72 h, at 10 µM; for differential viability (reversal): stronger effect = higher value
[7] = yeast transport mutant growth inhibition pilot in 384-well plates, post-Golgi transport modulator project (AID 636; in the data active = inhibition above about 31%); conditions: absorbance 615 nm, about 18 h, stronger effect = higher value
[8] = growth suppression of yeast trafficking mutant, preliminary HTS, modulators of trafficking downstream of Golgi apparatus project, 1536-format plate, OD 615 nm (AID 637; in the data active = inhibition above about 30%); conditions: yeast transport mutant growth, absorbance 615 nm, 18 h; stronger effect = higher value
[9] = S. cerevisiae growth inhibition in permissive medium (OD615), pilot counter-assay for S. cerevisiae lifespan shortening project, permissive growth control (AID 705;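 active = growth inhibition above 25% in both replicates, a cutoff set 3 SD above the mean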); conditions: OD615, 24 h, at 10 µM, stronger effect = higher value
[10] = S. cerevisiae growth inhibition in restrictive medium, OD615, pilot screen, restrictive growth control, yeast lifespan reduction project (AID 706;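 active = growth inhibition above a set limit, 3 SD over mean compound inhibition, in both replicates, cut at about 43% in these data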;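 note: modified DeaD lifespan yeast strain shifted to restrictive glucose medium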); conditions: OD615, 48 h, at 10 µM, stronger effect = higher value
[11] = doxorubicin toxicity protection in MRP-1 cells – H69AR cells, CellTiter-Glo, duplicate, MRP-1 activator project, pilot screen (AID 807;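 active = viability increase at or above a cutoff of the median across tested compounds plus 3 SD, cut at about 8.5% in these data, passing the limit was not always enough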;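 note: compound pretreatment 18-22 h then 72 h combined with doxorubicin; 0% = doxorubicin alone and 100% = vehicle without doxorubicin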); conditions: H69AR viability with doxorubicin, CellTiter-Glo luminescence; at 10 µM; stronger effect = higher value
[12] = viability of HCT116 without oncogenic beta-catenin – human colon tumor cells, pilot screen (AID 823;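 active = cell viability at or below a set limit in both duplicate runs, the limit being the all-compound median minus 4 SD, cut at about 23% in these data, passing the limit was not always enough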;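 note: 0% = wells killed by 20 µM Hyamine and 100% = untreated DMSO cell wells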); conditions: HCT116 beta-catenin knockout viability, CellTiter-Glo, 60 h; at 10 µM; stronger effect = lower value
[13] = viability of PTEN-null HCT116 cells – cell-based, HCT116 clonal line, CellTiter-Glo, pilot screen (AID 824;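 active = viability at or below 27.92% in each of two runs, the all-compound median minus 4 SD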;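 note: 0% = 20 µM Hyamine control and 100% = vehicle cell control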); conditions: HCT116 PTEN-deleted viability, 60 h, at 10 µM, stronger effect = lower value
[14] = RAM pathway blockade in budding yeast – dse1pr::URA3 reporter, 5-FOA selection, pilot screen (AID 869;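 active = inhibition over a set limit, the all-compound mean plus 3 SD, in both replicate runs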;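 note: 0% = DMSO wells with no growth and 100% = 10 µM 1-NA-PP1 with full growth; RAM network block rescues cells from 5-FOA so hits raise OD615 growth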); conditions: S. cerevisiae dse1pr::URA3 5-FOA growth, OD615, 2 d; at 10 µM; stronger effect = higher value; strain carries analog-sensitive mutant Cbk1 kinase
[15] = RAM signaling pathway blockade in yeast – S. cerevisiae, Pdr1DBD-CYC8 efflux-inhibited sensitized strain, primary screen (AID 1298;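 active = RAM network inhibition above 8.4% in each of two replicates, 3 SD over the compound average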;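 note: 0% = DMSO untreated cells without growth and 100% = 10 µM 1-NA-PP1 full growth; higher means more yeast growth rescued from 5-FOA killing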); conditions: S. cerevisiae cbk1-as DSE1-URA3 strain, 5-FOA growth OD615, 2 d; at 50 µM; stronger effect = higher value
[16] = H69AR cells + 2 uM doxorubicin, measured here: viability with 2 uM doxorubicin, stronger effect = lower value
[17] = H69AR cells, compound alone cytotoxicity

Receptor tyrosine-protein kinase erbB-2 (Homo sapiens), sequence (P04626 whole entry, looked up): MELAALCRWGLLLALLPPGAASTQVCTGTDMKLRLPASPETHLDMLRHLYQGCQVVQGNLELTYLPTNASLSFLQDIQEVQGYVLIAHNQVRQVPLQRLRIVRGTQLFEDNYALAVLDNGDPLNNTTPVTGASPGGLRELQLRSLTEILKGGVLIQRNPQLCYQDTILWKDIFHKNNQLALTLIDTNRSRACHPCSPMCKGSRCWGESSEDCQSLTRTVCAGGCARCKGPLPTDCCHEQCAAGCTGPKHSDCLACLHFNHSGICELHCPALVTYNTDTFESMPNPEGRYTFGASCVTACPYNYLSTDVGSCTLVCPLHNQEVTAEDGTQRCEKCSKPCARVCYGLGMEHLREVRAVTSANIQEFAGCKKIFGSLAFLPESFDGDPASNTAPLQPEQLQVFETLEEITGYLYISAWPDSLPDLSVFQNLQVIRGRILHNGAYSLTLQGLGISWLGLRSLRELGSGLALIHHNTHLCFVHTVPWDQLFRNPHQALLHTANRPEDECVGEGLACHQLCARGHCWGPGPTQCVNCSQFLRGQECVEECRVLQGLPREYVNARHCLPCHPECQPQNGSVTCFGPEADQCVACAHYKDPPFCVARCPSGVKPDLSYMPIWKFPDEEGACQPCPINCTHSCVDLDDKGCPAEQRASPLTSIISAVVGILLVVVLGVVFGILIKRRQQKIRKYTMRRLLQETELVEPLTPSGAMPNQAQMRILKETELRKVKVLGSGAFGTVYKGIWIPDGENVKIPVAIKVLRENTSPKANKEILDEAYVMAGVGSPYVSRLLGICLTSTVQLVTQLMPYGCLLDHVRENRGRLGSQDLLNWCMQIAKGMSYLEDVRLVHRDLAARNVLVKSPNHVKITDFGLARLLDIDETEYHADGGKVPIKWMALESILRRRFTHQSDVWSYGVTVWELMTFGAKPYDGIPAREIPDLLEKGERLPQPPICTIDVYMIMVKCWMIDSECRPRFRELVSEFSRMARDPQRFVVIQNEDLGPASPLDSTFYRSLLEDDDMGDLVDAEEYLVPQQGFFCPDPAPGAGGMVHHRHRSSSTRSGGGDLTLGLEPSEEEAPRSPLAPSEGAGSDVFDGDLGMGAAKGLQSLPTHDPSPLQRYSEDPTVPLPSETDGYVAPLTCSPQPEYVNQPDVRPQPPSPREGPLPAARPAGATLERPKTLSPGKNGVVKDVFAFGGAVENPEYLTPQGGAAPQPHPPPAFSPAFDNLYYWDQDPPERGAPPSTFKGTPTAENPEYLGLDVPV

Compound | viability [1] | Her2 level [2] | viability [3] | viability [4] | viability [5] | differential viability (reversal) ([6]; H69AR cells + 2 uM doxorubicin) | viability [6, 16] | viability [6, 17] | inhibition [7] | inhibition [8] | growth inhibition [9] | growth inhibition [10] | viability increase [11] | viability [12] | viability [13] | inhibition [14] | RAM network inhibition [15]
CCOc1ccc2[nH]c(C)cc(=O)c2c1 | 100% | 100% (inactive) | 100% (inactive) | 94.8% (inactive) | 108% (inactive) | 18.7% (inactive) | 89.6% | 108% | 0% (inactive) | -9.02% (inactive) | -12.8% (inactive) | 3.82% (inactive) | -2.11% (inactive) | 96.7% (inactive) | 88.4% (inactive) | 2.86% (inactive) | 3.45% (inactive)
Cc1cc2ncc(-c3ccc(Cl)cc3)c(N)n2n1 | 83% | 114% (inactive) | 83% (inactive) | 69.6% (inactive) | 82.7% (inactive) | -0.45% (inactive) | 83.1% | 82.7% | -4.93% (inactive) | -0.5% (inactive) | -12.6% (inactive) | -0.665% (inactive) | -4.85% (inactive) | 88% (inactive) | 85.4% (inactive) | 1.27% (inactive) | 1.2% (inactive)
COc1ccc(C(=O)NCc2nc3ccccc3[nH]2)cc1OC | 110% | 115% (inactive) | 110% (inactive) | 101% (inactive) | 107% (inactive) | 16.6% (inactive) | 90.2% | 107% | -3.6% (inactive) | -6.67% (inactive) | -9.82% (inactive) | -15% (inactive) | 0.84% (inactive) | 102% (inactive) | 98.2% (inactive) | 2.96% (inactive) | 6.63% (inactive)
O=C(CSc1nnnn1-c1ccccc1Cl)Nc1ccc2c(c1)OCCO2 | 91.5% | 96% (inactive) | 91.5% (inactive) | 101% (inactive) | 77.2% (inactive) | -7.98% (inactive) | 85.2% | 77.2% | -0.4% (inactive) | 4.33% (inactive) | 1.69% (inactive) | 3.15% (inactive) | 1.44% (inactive) | 99.4% (inactive) | 87.5% (inactive) | 2.22% (inactive) | 5.58% (inactive)
COc1ccc(N2CCN(C(=O)C(C)(C)Oc3ccc(Cl)cc3)CC2)cc1 | 85% | 91.5% (inactive) | 85% (inactive) | 76.9% (inactive) | 68.4% (inactive) | -10.2% (inactive) | 78.6% | 68.4% | -1.07% (inactive) | -2.83% (inactive) | -6.29% (inactive) | 5.29% (inactive) | -4.56% (inactive) | 74.4% (inactive) | 71.7% (inactive) | 1.45% (inactive) | 9.33% (inactive)
Cc1ccc(-c2nc3cnccn3c2Nc2ccc3c(c2)OCO3)o1 | 91.5% | 90.5% (inactive) | 91.5% (inactive) | 92.4% (inactive) | 77.7% (inactive) | -13.6% (inactive) | 91.3% | 77.7% | -6.53% (inactive) | -2.83% (inactive) | -15.8% (inactive) | 3.3% (inactive) | -3.1% (inactive) | 95.8% (inactive) | 91.9% (inactive) | 1.34% (inactive) | 12.5% (inactive)
Cc1csc(NC(=O)C(Cc2ccccc2)n2cccc2)n1 (stereo not given) | 91.5% | 87% (inactive) | 91.5% (inactive) | 101% (inactive) | 87.6% (inactive) | 5.21% (inactive) | 82.4% | 87.6% | -3.73% (inactive) | 6.56% (inactive) | -13.9% (inactive) | -8.47% (inactive) | -5.96% (inactive) | 73.8% (inactive) | 73.1% (inactive) | 1.32% (inactive) | 6.15% (inactive)
CCOc1ccc(C2CC(c3ccccc3C)n3nc(N)nc3N2)cc1 (stereo not given) | 87.5% | 93.5% (inactive) | 87.5% (inactive) | 87.9% (inactive) | 87.9% (inactive) | -14.3% (inactive) | 102% | 87.9% | -2.82% (inactive) | -3% (inactive) | -4.05% (inactive) | 0.985% (inactive) | -1.27% (inactive) | 93.8% (inactive) | 83.3% (inactive) | 1.23% (inactive) | 5.2% (inactive)
O=C(CC1Oc2ccc(Cl)cc2NC1=O)NC1CCCCCC1 (stereo not given) | 92.5% | 87.5% (inactive) | 92.5% (inactive) | 78.1% (inactive) | 88% (inactive) | -3.67% (inactive) | 91.6% | 88% | -1.47% (inactive) | 2.13% (inactive) | -4.77% (inactive) | -8.75% (inactive) | -1.05% (inactive) | 102% (inactive) | 102% (inactive) | 3.56% (inactive) | 4.95% (inactive)
Cn1nnnc1SCC(=O)Nc1ccccc1C(=O)NCc1ccccc1 | 99% | 98% (inactive) | 99% (inactive) | 108% (inactive) | 90.2% (inactive) | -4.73% (inactive) | 94.9% | 90.2% | -6.49% (inactive) | -7.33% (inactive) | -9.6% (inactive) | 4.06% (inactive) | -2.1% (inactive) | 97.6% (inactive) | 97.8% (inactive) | 1.04% (inactive) | 7.35% (inactive)
COCCNC(=O)c1cc(-c2cccs2)on1 | 97% | 77.5% (inactive) | 97% (inactive) | 84.9% (inactive) | 84.7% (inactive) | 23.6% (inactive) | 61.1% | 84.7% | -0.64% (inactive) | -4.17% (inactive) | -0.235% (inactive) | 2.31% (inactive) | -7.54% (inactive) | 67.3% (inactive) | 70.6% (inactive) | 0.105% (inactive) | 3.61% (inactive)
CCCCc1ccc(NC(=O)C2CCCO2)cc1 (stereo not given) | 92% | 122% (inactive) | 92% (inactive) | 93.5% (inactive) | 103% (inactive) | 20.8% (inactive) | 82.2% | 103% | -4.87% (inactive) | -5.33% (inactive) | 2.46% (inactive) | 2.07% (inactive) | 2.53% (inactive) | 100% (inactive) | 94.5% (inactive) | 1.05% (inactive) | 3.17% (inactive)
COC(=O)c1ccsc1NC(=O)CN1C(=O)CCC1=O | 83.5% | 121% (inactive) | 83.5% (inactive) | 83.1% (inactive) | 91.6% (inactive) | 22.4% (inactive) | 69.2% | 91.6% | -1.33% (inactive) | 15.7% (inactive) | -2.7% (inactive) | -9.07% (inactive) | -1.57% (inactive) | 100% (inactive) | 98.7% (inactive) | -0.08% (inactive) | 0.15% (inactive)
COc1ccccc1S(=O)(=O)Cc1ccc(C(=O)N2CCN(c3ccc(C)cc3)C(C)C2)o1 (stereo not given) | 82.5% | 64.5% (inactive) | 82.5% (inactive) | 52.4% (inactive) | 7.92% (active) | -48.4% (inactive) | 56.3% | 7.92% | -1.07% (inactive) | 1.64% (inactive) | 4.27% (inactive) | -15.2% (inactive) | -6.26% (inactive) | 43.2% (inactive) | 36.8% (inactive) | 0.41% (inactive) | 5.28% (inactive)
CCn1cc(C(=O)NCCCOC)c(=O)c2cc(S(=O)(=O)N(C)C)ccc21 | 92% | 106% (inactive) | 92% (inactive) | 89.3% (inactive) | 87.6% (inactive) | -23.8% (inactive) | 111% | 87.6% | -1.73% (inactive) | -5.33% (inactive) | -8.04% (inactive) | -9.63% (inactive) | -2.52% (inactive) | 97.6% (inactive) | 94.2% (inactive) | 0.395% (inactive) | 0.52% (inactive)
Cc1ccc(CSc2nc3c(c(=O)[nH]2)CCC3)cc1 | 86.5% | 91.5% (inactive) | 86.5% (inactive) | 79.7% (inactive) | 93.1% (inactive) | 17.8% (inactive) | 75.2% | 93.1% | -0.13% (inactive) | 2.67% (inactive) | -9.96% (inactive) | -26.7% (inactive) | -0.74% (inactive) | 105% (inactive) | 92.9% (inactive) | 3% (inactive) | 3.47% (inactive)
COc1cccc(C2C(C(=O)c3ccc(C)o3)=C(O)C(=O)N2CCCN(C)C)c1 (stereo not given) | 99.5% | 90.5% (inactive) | 99.5% (inactive) | 100% (inactive) | 108% (inactive) | 12.6% (inactive) | 95% | 108% | -4.73% (inactive) | 7.14% (inactive) | -10.7% (inactive) | -11.7% (inactive) | -1.16% (inactive) | 102% (inactive) | 96.1% (inactive) | -0.125% (inactive) | 1.67% (inactive)
CCOC(=O)c1ccccc1NC(=O)c1ccc2c(=O)n3c(nc2c1)CCCCC3 | 87.5% | 84.5% (inactive) | 87.5% (inactive) | 84.9% (inactive) | 84.4% (inactive) | -9.15% (inactive) | 93.5% | 84.4% | -4.53% (inactive) | 0.67% (inactive) | -5.51% (inactive) | -0.78% (inactive) | -1.73% (inactive) | 82.5% (inactive) | 81.2% (inactive) | 1.7% (inactive) | 18.8% (active)
CCOCCCNC(=O)Cn1ncc2c(=O)oc3ccccc3c21 | 95% | 98% (inactive) | 95% (inactive) | 81.5% (inactive) | 90.5% (inactive) | -3.42% (inactive) | 93.9% | 90.5% | 1.79% (inactive) | -2.83% (inactive) | 7.44% (inactive) | 15.2% (inactive) | -0.6% (inactive) | 101% (inactive) | 94.3% (inactive) | -0.73% (inactive) | 1.15% (inactive)
CCOC(=O)N1CCC(c2cc(=O)n3[nH]cc(C(=O)OC)c3n2)CC1 | 94.5% | 101% (inactive) | 94.5% (inactive) | 92.1% (inactive) | 92.2% (inactive) | 9.5% (inactive) | 82.7% | 92.2% | -4% (inactive) | 0.83% (inactive) | 2.45% (inactive) | 9.29% (inactive) | -0.6% (inactive) | 88.8% (inactive) | 101% (inactive) | 0.045% (inactive) | 0.56% (inactive)
